Values joined by “and” are separate entries in the source; they are usually repeats but may differ in a detail not shown here. Equal entries are not always repeated. In all, about 74,000 compounds went through this assay and about 1,100 (1.5%) were called active. Inconclusive results (about 5%) are left out. The entries come from a sample that favours actives as a whole. Unmarked numbers belong to inactive results. Calls come from the whole dose curve; as a rule, active = well fitted inhibition curve with a large enough effect; inconclusive = small, poorly fitted or top-dose-only effect; inactive = no such curve, though single readings can be large or run the other way. Non-standard residues stand in square brackets, D forms with d. Residues, ends and D or L forms follow the SMILES beside them. Groups on a side chain read outwards from the residue. *: point of attachment. X2 = CCC(C)C(N)C1=NC(C(=O)*)CS1; Orn = NCCC[CH](N)C(=O)O
% is set by controls: 0 for no effect and ±100 for the full control effect; potency is the fitted concentration of half-maximal effect.

Chain of Polyunsaturated fatty acid lipoxygenase ALOX15 (Homo sapiens) (P16050 whole entry, looked up): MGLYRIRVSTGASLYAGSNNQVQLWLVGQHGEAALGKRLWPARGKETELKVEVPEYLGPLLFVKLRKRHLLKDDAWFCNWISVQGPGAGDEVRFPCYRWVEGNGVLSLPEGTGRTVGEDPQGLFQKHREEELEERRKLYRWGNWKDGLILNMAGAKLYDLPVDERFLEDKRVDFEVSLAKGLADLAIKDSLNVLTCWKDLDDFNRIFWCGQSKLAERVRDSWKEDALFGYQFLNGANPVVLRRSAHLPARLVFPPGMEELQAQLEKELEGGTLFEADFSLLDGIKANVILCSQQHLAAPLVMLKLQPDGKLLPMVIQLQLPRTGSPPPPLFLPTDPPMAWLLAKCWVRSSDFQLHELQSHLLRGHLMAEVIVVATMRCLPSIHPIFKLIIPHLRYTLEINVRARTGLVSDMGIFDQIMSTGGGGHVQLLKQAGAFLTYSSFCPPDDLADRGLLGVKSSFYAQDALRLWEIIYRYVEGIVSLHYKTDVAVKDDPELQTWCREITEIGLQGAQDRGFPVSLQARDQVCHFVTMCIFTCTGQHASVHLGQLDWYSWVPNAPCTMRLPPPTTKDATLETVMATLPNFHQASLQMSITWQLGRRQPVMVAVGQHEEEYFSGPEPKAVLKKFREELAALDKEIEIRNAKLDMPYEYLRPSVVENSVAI

The experiment has as its target Polyunsaturated fatty acid lipoxygenase ALOX15 (Homo sapiens) (UniProt P16050). The experiment can be described thus: qHTS Assay for Inhibitors of 15-hLO (15-human lipoxygenase). Note: nearly all actives have a fitted effect of over 55% in size. The note with it: purified 15hLO-1, xylenol orange hydroperoxide absorbance; series mostly up to 57.1 µM; activity change, negative = inhibition: at the top concentration. An outline of the steps: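 Purified human 15hLO-1 (40 nM final) in 25 mM Hepes pH 7.5, 0.01% Triton X-100 was preincubated with compound 15 min at room temperature, then reacted 6 min with 50 uM arachidonic acid; hydroperoxide detected by Fe-XO, 573/405 nm absorbance ratio.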
(In general: Quantitative high-throughput screening tests each substance at several concentrations.)
Consider `CCOC(=O)CSC1=C(C#N)C(c2ccco2)C(C(=O)OCc2ccccc2)=C(C)N1` (stereo unspecified), for which the “activity change, negative = inhibition” value was -23.2%.
The same measure, in the same setting: the value for `O=C(Nn1cnc2ccccc2c1=O)c1ccc(F)cc1Cl` was 3.47%; that for `Cc1cccc(C)c1NC(=O)CCCSc1nnc(-c2ccco2)n1-c1ccccc1` was 9.58%; that for `CN1CCN(c2ccc(NC(=O)COc3ccc(Cl)cc3Cl)cc2)CC1` was -10.2%.
For the molecule `COC(=O)c1ccc2c(=O)n(CC3CCCO3)c(=S)[nH]c2c1` (stereo unspecified), the “activity change, negative = inhibition” value is -3.04%.
Still for that read-out and setting: the value for `Nc1nc2[nH]c(=O)c(=O)[nH]c2c(=O)[nH]1` was 0.107%.
In the case of `COc1ccccc1C(=O)n1nc(-c2ccccc2)nc1N`, the Potency is 12.6 µM (active).
On to `CCCCn1c(SCC(=O)NCC2CCCO2)nc2ccc(N3CCOCC3)cc2c1=O` (stereo unspecified), for which the Potency was 12.6 µM (active).
Consider `N#Cc1c(N)sc2c1CCN(C(=O)OCc1ccccc1)C2`, for which the Potency was 15.8 µM (active).
For `CC(=O)OCC(=O)[C@@]1(O)CCC2C3CCC4=CC(=O)CC[C@]4(C)C3C(=O)C[C@]21C` (stereo partly specified), the “activity change, negative = inhibition” value was 3.23%.
For `CC1C(O)CC2C(C(=O)O)=CO[C@@H](O[C@H]3OC(CO)C(O)C(O)C3O)C21` (stereo partly specified), the “activity change, negative = inhibition” value is 9%.
`CCCSC1=C(C#N)C(c2ccccc2C)C(C(=O)OC)C(=O)N1` (stereo unspecified): the Potency is 12.6 µM (active).
Regarding `C/C(O)=C\c1nc(=O)c2c(C)cc(C)nc2n1-c1ccccc1`, the “activity change, negative = inhibition” value was 0.435%.
In the case of `Cc1cc(C(=O)Nc2c(C)n(C)n(-c3ccccc3)c2=O)cs1`, the Potency is 1.58 µM (active).
For the molecule `N#CC1=C(N)Oc2c(sc3ccccc23)C1c1ccco1` (stereo unspecified), the Potency is 3.98 µM (active).
As to `COC(=O)CSC1=C(C#N)C(c2ccccc2OC)C(C(=O)OC)C(=O)N1` (stereo unspecified), the activity change, negative = inhibition was -4.29% [at 11.4 µM].
Consider `O=C1NS(=O)(=O)c2ccccc21`, for which the “activity change, negative = inhibition” value was -9.99%.
Turning to `CCOC(=O)c1sc(=S)n2c1[nH]c(=O)c1ccc(C(=O)OC)cc12`, the Potency is 10 µM (active).
For the molecule `CC(C)c1ccc2c(c1)c(SC(C)(C)C)c(CC(C)(C)C(=O)O)n2Cc1ccc(Cl)cc1`, the Potency is 12.6 µM (active).
As for `COc1ccc(CC(=O)Nc2ccc(-c3nnc(-c4ccccc4)o3)cc2)cc1`, the “activity change, negative = inhibition” value is -7.27%.
Consider `COc1c2c(cc3occ(-c4ccc5c(c4)OCO5)c(=O)c13)OC(C)(C)C=C2`, for which the “activity change, negative = inhibition” value is 0.261%.
On the same count and under the same terms, in the case of `O=C1C[C@@H](O)[C@@H](O)[C@H]2[C@@H]3C(=O)N(Cc4ccc5c(c4)OCO5)C(=O)[C@@H]3CC[C@H]12` it was 6.76% [at 11.4 µM] and -0.286% [at 11.4 µM].
Same read-out and setting: in the case of `COCn1c(COc2ccccc2)nc2ccccc21` it was -9.11% [at 11.4 µM]; in that of `CC1CC[C@@]23CCC4(C)[C@@]5(C)CCC6C(C)(C)C(O)CC[C@@]6(C)C5C=C[C@@]4(OC2=O)C3C1C` (stereo partly specified), -8.3%.
Regarding `Cc1ccc2nc(CC(=O)c3ccc4ccccc4c3)c(=O)[nH]c2c1`, the activity change, negative = inhibition was -4.04% [at 11.4 µM].
Same read-out and setting: the value for `Oc1c(Br)cc(CN(Cc2cc(Br)c(O)c(Br)c2)C2CCCCC2)cc1Br` was 11.3% [at 11.4 µM]; that for `COc1ccc(Oc2ncc3nc(C)c(=O)n(-c4ccccc4)c3n2)cc1` was -0.0242%.
On the same count and under the same terms, the value for `CCC(C)C(N)C1=NC(C(=O)NC(CC(C)C)C(=O)NC(CCC(=O)O)C(=O)NC(C(=O)NCCCCC2NC(=O)C(CC(N)=O)NC(=O)C(CC(=O)O)NC(=O)C(Cc3cnc[nH]3)NC(=O)C(Cc3ccccc3)NC(=O)C(C(C)CC)NC(=O)C(CCCN)NC2=O)C(C)CC)CS1` (stereo not drawn) (cyclo(DNK([Ile-Glu-Leu-X2])[Orn]IFH); configuration not given here) was -2.63%.
Still for that read-out and setting: in the case of `CC(=O)N1CCC2(CC1)CCN(c1ccncc1)CC2` it was 5.31%; in that of `OCCCNC(c1ccccc1)c1ccc(O)cc1` (stereo unspecified), -11%.
`COC(=O)[C@@H]1CC[C@H](C)[C@@H](c2ccc(C)cc2)N1C(=O)c1ccc(/C=N\O[C@@H](C)c2cn([C@H](CO)Cc3ccccc3)nn2)cc1`: the activity change, negative = inhibition is -7.8% [at 11.4 µM] and 0.419% [at 11.4 µM].
Take `Cc1cnc(CNc2cc(-c3c(C)noc3C)ncn2)cn1`: the “activity change, negative = inhibition” value is 11%.
Same read-out and setting: in the case of `CCCS(=O)(=O)C(=C1Nc2ccccc2N1)S(=O)(=O)CCC` it was 15.7%; in that of `COC(=O)C1=C(C)N(Cc2ccccc2)C2=C3C(=O)N(c4ccccc4)C(=O)C3[C@@](O)(C(=O)OC)C(=O)N2C1c1ccccc1` (stereo partly specified), 4.96% [at 11.4 µM] and 4.92% [at 11.4 µM]; in that of `Cc1cc(C(=O)O)ccc1[N+](=O)[O-]`, -12.9%.
Still for that read-out and setting: in the case of `COC(=O)CC1C(C)(C)C(OC(C)=O)C2CC3=C4CC(=O)OC(c5ccoc5)[C@]4(C)CCC3[C@@]1(C)C2=O` (stereo partly specified) it was 6.69%; in that of `CCOC(=O)Cn1c(N)c(C(=O)OC)sc1=S`, -20.2%.
`CN1CCC(CNC(=O)c2ccc(-n3c(=O)c(=O)[nH]c4ccccc43)cc2)CC1`: the “activity change, negative = inhibition” value is -7.95%.
Take `Nc1ncn(C2OC(CO)C(O)C2O)c(=O)n1` (stereo unspecified): the “activity change, negative = inhibition” value was 0.0711%.
Still for that read-out and setting: in the case of `COc1ccc(C(=O)NC(=O)CSc2nnc(-c3ccco3)n2-c2ccccc2)cc1` it was 8.82%.
For `COc1ccc(-c2nnc(SC(C)C#N)o2)cc1` (stereo unspecified), the “activity change, negative = inhibition” value is 1.19%.
In the case of `CC1(C)OC2CC3C4CCC5=CC(=O)CCC5(C)C4(F)C(O)CC3(C)[C@]2(C(=O)CCl)O1` (stereo partly specified), the “activity change, negative = inhibition” value is 3.58%.
Same read-out and setting: the value for `CC(C)Cn1c(CCC(=O)O)ccc1-c1cccs1` was -18.8%.
Turning to `O=C(c1ccco1)N1CCC2(CC1)CCN(c1ncccn1)CC2`, the “activity change, negative = inhibition” value was 9.21%.
The same measure, in the same setting: the value for `COCCCNC(=O)c1c(F)c(F)c(F)c(F)c1F` was 0.932%; that for `CC(C)CO/N=C1/C[C@@H](O)[C@@H](O)[C@@H]2[C@@H]3C(=O)N(C[C@@H]4CCCO4)C(=O)[C@H]3CC[C@@H]12` was 9.84% [at 11.4 µM].

(Values after PubChem BioAssay AID887 (National Center for Advancing Translational Sciences (NCATS), 2007).)
